Source: PubChem BioAssay
A selection: hits, their analogues and other compounds. The true share with any hit is near 5.5%.
Mito fusion yeast – qHTS Assay for Small Molecule Inhibitors of Mitochondrial Division or Activators of Mitochondrial Fusion | S. cerevisiae fusion-defective mutant growth rescue, CellTiterGlo 48 h | Potency, µM (top dose mostly 46.1 µM), for inactives: top-dose growth rescue (activation), actives largely listed as activators | 320,000 tested, 0.23% active | AID 485298, 2010; note: % of control where 0% means no effect; nearly all actives have a fitted effect of over 45% in size
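Yeast fusion mutant, YPEG (non-fermentable carbon), compound, 48 h at 37C non-permissive; CellTiterGlo added, 10 min RT, luminescence read. Rescued growth = division inhibition.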
uPA generation – qHTS for Inhibitors of Cell Surface uPA Generation; AID 540303, 2011; cell surface uPA generation assay, qHTS; Potency, µM (doses to about 38.3 µM), for inactives: at the highest dose activity change, negative = inhibition, usual class: inhibitors; 330,000 tested, 0.31% active; active = well fitted inhibition curve with a large enough effect; inconclusive = small, poorly fitted or top-dose-only effect; inactive = no such curve, though single readings can be large or run the other way; tested in mouse RAW 264.7 cells; note: % is set by controls: 0 for no effect and ±100 for the full control effect; nearly all actives have a fitted effect of over 55% in size
RORgamma inh – qHTS for inhibitors of ROR gamma transcriptional activity; Nuclear receptor ROR-gamma (Mus musculus), P51450; Drosophila S2 Gal4-RORgamma UAS-luciferase reporter, 20 h; Potency, µM (series often up to 53.6 µM), for inactives: at the top dose activity change, negative = inhibition, most hits filed as inhibitors; 310,000 tested, 5.4% active; AID 2551, 2010; note: % is set by controls: 0 for no effect and ±100 for the full control effect; nearly all actives have a fitted effect of over 60% in size
Target sequence (P51450 whole entry, looked up, the tested form may be a part): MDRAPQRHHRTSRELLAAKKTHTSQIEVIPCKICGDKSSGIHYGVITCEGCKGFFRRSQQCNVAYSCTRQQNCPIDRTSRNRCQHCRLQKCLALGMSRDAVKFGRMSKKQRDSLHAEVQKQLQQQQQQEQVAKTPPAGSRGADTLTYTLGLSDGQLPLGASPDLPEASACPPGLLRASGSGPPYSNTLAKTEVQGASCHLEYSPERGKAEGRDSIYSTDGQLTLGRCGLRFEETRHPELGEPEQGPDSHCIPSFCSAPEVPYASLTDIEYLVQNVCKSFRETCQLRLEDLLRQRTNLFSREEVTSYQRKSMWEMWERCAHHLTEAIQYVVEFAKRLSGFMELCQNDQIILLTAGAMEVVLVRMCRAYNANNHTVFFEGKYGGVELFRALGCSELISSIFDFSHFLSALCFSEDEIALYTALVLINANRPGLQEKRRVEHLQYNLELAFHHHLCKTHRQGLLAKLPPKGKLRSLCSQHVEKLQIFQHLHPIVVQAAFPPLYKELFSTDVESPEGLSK
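Compounds are pin-transferred onto Drosophila Schneider cells expressing a copper-inducible Gal4–ROR gamma transactivation domain fusion. After 1 hr, copper sulfate is added to 700 uM final; luciferase is read 20 hr later.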
Integrin act MD – qHTS for Activators of Integrin-Mediated Alleviation for Muscular Dystrophy | alpha7betagal myoblasts, beta-gal FDG fluorescence, 48 h | Potency, µM (highest dose often 38.3 µM), for inactives: at the top dose activation, hits mostly activators | 350,000 tested, 0.064% active | AID 624291, 2012;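 note: 100% = response of the positive control SU9516; nearly all actives have a fitted effect of over 60% in size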
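Alpha7betagal+/- myoblasts (passage 13) were plated 16-24 hr, then exposed to compounds (1:260 dilution of DMSO stock) for 48 hours at 37C. After MPER lysis, β-galactosidase reporter activity was read as FDG fluorescence (ex 480/em 540) after 30 minutes.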
VP16 counter – VP16 counterscreen qHTS for inhibitors of ROR gamma transcriptional activity. Potency, µM (doses to about 53.6 µM), for inactives: top-dose activity, negative = inhibition, usual class: inhibitors. Drosophila S2 Gal4-VP16 UAS-luciferase, luminescence, 20 h. 310,000 tested, 3.5% active. AID 2546, 2010;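 note: Gal4-VP16 expression switched on by copper sulfate through the metallothionein promoter; % is set by controls: 0 for no effect and ±100 for the full control effect; nearly all actives have a fitted effect of over 50% in size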
BCR signal inh – qHTS Assay to Find Inhibitors of Chronic Active B-Cell Receptor Signaling; ABC-DLBCL IkBa-CBG/CBR reporter, luminescence ratio, 4 h; Potency, µM (series often up to 46.1 µM), for the others: top-dose activity change, negative = inhibition, most hits filed as inhibitors; 340,000 tested, 0.05% active; active = well fitted inhibition curve with a large enough effect in the signal ratio, with a control signal flat, not every such curve was filed as active; inconclusive = small, poorly fitted or top-dose-only effect, or effect the other way, or a change in a side signal; the % refers to the signal ratio;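 note: plate controls were basal doxycycline-induced cells for no effect and cells given 10 µM MG132 for full effect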
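TMD8 human ABC-DLBCL cells with doxycycline-inducible IκBα–green luciferase fusion and unfused red luciferase, in 0.5% FBS medium; compounds up to 46 uM, 4 h at 37C. Green/red luminescence ratio, filter-overlap corrected, fitted to concentration-response curves.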
* = called active by the depositor; ? = inconclusive; . = no result shown; [ ] = another dose, or the depositor's remark. Unless noted, calls come from the whole dose curve; as a rule, active = well fitted curve in the direction sought with a large enough effect; inconclusive = small, poorly fitted or top-dose-only effect, or another doubt; inactive = no such curve, though single readings can be large; an effect the other way counts as inactive or inconclusive. Potency is the fitted concentration of half-maximal effect.

SMILES	Mito fusion yeast	uPA generation	RORgamma inh	Integrin act MD	VP16 counter	BCR signal inh
Cc1cc(-c2n[nH]c(=S)n2/N=C/C=C/c2ccco2)n[nH]1	-6.1%	0.1%	-1.6%	3.2%	-1.1%	4.9%
CC1=NN(C(N)=S)C(=O)C1N=Nc1ccccc1C (stereo not given)	1.4%	-8.6%	0.1µM*	0.2%	0.0447µM*	23.2%
N#Cc1c(N(CC(=O)O)CC(=O)O)sc(C(=O)O)c1CC(=O)O	.	.	-1.4%	.	-7.5%	.
CC(C)CC1OC(=O)C2=CCCCC21 (stereo not given)	.	.	4.6%	.	2.5%	.
CCOc1cc(-c2nc(-c3ccccc3)c(-c3cc([N+](=O)[O-])ccc3C)[nH]2)ccc1O	14.1µM*	-9.9%	?	-32.3%	-14.1%	.
COc1ccc(CCN(C)S(=O)(=O)c2cn(C)c(=O)n(C)c2=O)cc1OC	2.8%	10.4%	.	17.8%	.	-2.5%
O=C(COc1cccc(-n2cnnn2)c1)Nc1ccc([N+](=O)[O-])cc1	-5.4%	1.2%	9.9%	-11.5%	-0.9%	?
COc1ccc(CNC(=O)Cc2csc(Nc3nc(=S)[nH]c4ccccc34)n2)cc1	-11.3%	5.4%	1.78µM*	-20.6%	12.6µM*	10.7%
S=C(NCc1cccc(Cl)c1)NC1CCCCC1	13.9%	2.5%	2.82µM*	-34.1%	14.1µM*	-0.7%
CS(=O)(=O)Nc1cccc(-c2ccc3ncnc(NCCN4CCOCC4)c3c2)c1	.	.	?	.	23.7%	.
COc1cccc(OC)c1OCCCc1c(C)n[nH]c1C	-5.2%	-1.4%	-34.2%	-1.5%	1.6%	1.8%
CC12CC(c3ccccc3O1)N(C(=O)c1ccco1)C(=S)N2c1ccc(F)cc1 (stereo not given)	-5.9%	-7.3%	10µM*	29.1%	?	?
O=C(C[n+]1ccccc1)N/N=C/c1c(F)cccc1Cl	-0.1%	-11.7%	3.0%	-9.7%	1.3%	7.3%
COc1ccc(C(=O)N/N=C/c2ccccc2OC(=O)c2ccccc2)cc1	3.2%	-14.1%	3.55µM*	0.1%	5.01µM*	?
CCN1C(=O)/C(=C/c2ccc(N3CCCC3)cc2)NC1=S	16.6%	-14.6%	0.794µM*	-47.7%	-86.3%	?
COc1ccc(Br)c(C(=O)OCC(=O)NC2CCCCCCC2)c1	.	.	.	-1.1%	.	.
COc1cccc(NC(=S)N2CCC(c3ccc(C)cc3)C2)c1 (stereo not given)	?	-5.6%	?	-45.0%	?	2.8%
C=CCn1c(-c2cc3c(s2)CCC(CC)C3)n[nH]c1=S (stereo not given)	-1.4%	2.0%	2.24µM*	-16.5%	?	?
CCOc1ccccc1N(C)C(=O)c1cn(C)c(=O)c2ccccc12	-2.8%	3.5%	0.8%	-8.1%	2.7%	-2.0%
CC1CCCN(c2ccc(C(=O)Nc3nnc(C4CC4)s3)cc2[N+](=O)[O-])C1 (stereo not given)	-7.6%	8.9%	12.6µM*	-33.1%	?	3.1%
O=C(N/N=C/c1ccc(Cl)cc1Cl)c1ccc2nc[nH]c2c1	-9.7%	-2.7%	0.2%	23.8%	10.9%	-5.3%
O=C(COc1ccc2ccccc2c1)NC1CC(=O)N(c2ccccc2)C1 (stereo not given)	.	.	.	.	.	-23.5%
CCCCCCCCCCn1c2c(c(=N)c3c1CCC3)CCC2	-15.4%	-6.9%	8.91µM*	-63.4%	3.16µM*	?
CC(=O)N1CCN(c2ccc(NC(=S)NC(=O)c3ccc(C)c([N+](=O)[O-])c3)cc2)CC1	2.4%	-6.3%	?	-10.6%	7.94µM*	-4.2%
CCN(CC)c1nc(=S)nc(NC(C)(C)C)[nH]1	-8.6%	-4.5%	1.26µM*	-18.7%	3.16µM*	?
SMILES	Mito fusion yeast	uPA generation	RORgamma inh	Integrin act MD	VP16 counter	BCR signal inh
Cn1cc(Cl)c(/C(N)=N/OC(=O)c2ccccc2C(F)(F)F)n1	7.0%	-13.9%	-32.1%	23.0%	-10.1%	-6.1%
Cc1cccc(C)c1NC(=O)NC1CC2CCC(C1)N2Cc1cccs1 (stereo not given)	5.1%	-0.1%	33.2%	12.4%	-13.2%	?
S=c1[nH]ncn1/N=C/c1ccccc1	-7.8%	-5.9%	?	11.7%	?	-0.1%
Cc1n[nH]c(=S)n1/N=C/c1ccccc1	-20.2%	5.2%	?	12.3%	?	4.4%
CCN(CC)CCn1c(=S)[nH]c2ccc(Cl)cc2c1=O	-3.9%	.	?	1.5%	?	3.4%
CC(C)NC1(C(N)=O)CCN(Cc2ccccc2)CC1	.	2.2%	.	-11.4%	.	.
COc1ccc(-n2c(=S)[nH]c3cc(C(=O)Nc4ccccc4OC)ccc3c2=O)c(OC)c1	-26.7%	-1.6%	1.58µM*	31.1%	4.47µM*	?
CC(Oc1ccc(Cl)cc1Cl)c1nc(-c2ccc(NC(=O)c3ccncc3)cc2)no1 (stereo not given)	?	.	?	-58.8%	12.6µM*	2.6%
Cc1cccc(NC(=S)NCCc2ccc3c(c2)OCCO3)c1C	-1.9%	0.7%	3.98µM*	-4.8%	?	0.8%
COc1cc(C(=O)OCC(=O)N2CCN(C(C)=O)CC2)ccc1OCC(C)C	3.5%	1.8%	.	21.6%	.	?
O=C(NC(=S)Nc1ccc(CN2CCCCC2)cc1)c1cccc(OCc2ccccc2)c1	1.7%	-5.8%	10µM*	-72.0%	?	-1.5%
CCCn1nnc(NC(=S)NC(=O)c2ccc(-c3ccc(Br)cc3)o2)n1	-6.2%	-4.6%	0.794µM*	?	2.51µM*	?
COc1ccc(C2NN=C(c3ccc(C)cc3)S2)cc1OC (stereo not given)	-1.6%	-11.0%	2µM*	-25.3%	?	?
Cc1cc(Oc2ccccc2)nc(-c2ccccc2O)n1	-5.1%	-8.9%	?	-2.6%	?	3.2%
CCC(Sc1ccccn1)C(=O)Nc1nnc(C)s1 (stereo not given)	-1.0%	-8.0%	10µM*	32.6%	-29.9%	1.8%
COc1ccc(NC(=S)N(CCO)Cc2ccccc2)cc1	-4.8%	.	-14.8%	.	-7.6%	3.8%
O=C(Nc1nc2ccccc2[nH]1)c1ccc(Cl)c(S(=O)(=O)N2CCCC2)c1	2.0%	-11.7%	6.31µM*	-43.4%	8.91µM*	-22.3%
CC(C)C[C@H](NC(=O)[C@H](Cc1ccccc1)NC(=O)CNC(=O)[C@H](CCC(=O)O)NC(=O)[C@H](CCCNC(=N)N)NC(=O)[C@H](C)NC(=O)[C@H](C)NC(=O)[C@@H](N)CC(=O)O)C(=O)N[C@@H](CC(=O)O)C(=O)N[C@H](C(=O)N[C@@H](CC(C)C)C(=O)N[C@H](C(=O)N[C@H](C(=O)N[C@@H](CC(C)C)C(=O)N[C@@H](Cc1cnc[nH]1)C(=O)N[C@@H](CCCNC(=N)N)C(=O)N[C@@H](C)C(=O)NCC(=O)N[C@@H](C)C(=O)N[C@@H](CCCNC(=N)N)C(=O)O)C(C)C)C(C)C)[C@@H](C)O	.	.	2.2%	.	12.4%	.
CCCCn1c(-c2ccc([N+](=O)[O-])cc2)n[nH]c1=S	-7.4%	-2.4%	2.24µM*	-15.9%	8.91µM*	?
Cc1cnn(-c2nc(-c3ccccc3)cc(-c3ccccc3)n2)c1	12.4%	-9.3%	3.16µM*	9.8%	11.2µM*	-7.0%
O=C(NC(=S)Nc1ccc(Br)cc1)C1CCCCC1	-10.4%	1.2%	5.01µM*	14.1%	7.94µM*	?
